The values that follow come from the supplement of paper PMC9135407.

“And” between values parts separate entries of the source, which are not always exact repeats. Identical values can stand only once. Counter-ions that a name gives are not always drawn. The campaign covered roughly 5,800 compounds. About 620 (11%) showed activity.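 The calls were made as follows: active = score above a cut-off or among the top three wells of a plate; in these data no inactive exceeds 0.85.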 Shown is part of a subset that was picked to be rich in actives.

The subject of this assay is primary human hepatic stellate cells (donor 1). Briefly: scaled lipid accumulation score (0 = DMSO-like, 1 = nortriptyline-like); higher = stronger HSC inactivation (lipid re-accumulation), active = hit call of the paper. To be noted: 48 h.
Where [1] appears, read: library stock concentration: 10 mM.
Setting [2] is: library stock concentration: 1 mM.
[3] abbreviates: library stock concentration: 3.33 mM.

In the case of `C[N+]1(C)C2CCC1CC(OC(=O)c1c[nH]c3ccccc13)C2` (stereo unspecified) [3-Tropanylindole-3-carboxylate methiodide], under setting [1], the “scaled lipid accumulation score” value was ≤ 0 (inactive).
Turning to `Cn1cc(C(=O)C(=O)N[C@H]2CN3CCC2CC3)c2ccccc21`, the “scaled lipid accumulation score” value under setting [1] was 0.403 (inactive).
Turning to `c1ccc2c(c1)Sc1ccccc1N2CC1CN2CCC1CC2` (stereo unspecified), under setting [1], the “scaled lipid accumulation score” value is 1.03 (active).
The same measure, in the same setting: with `O=C(N[C@H]1CN2CCC1CC2)c1ccc(Cl)cc1` the figure was ≤ -0.001 (inactive) and 0.156 (inactive).
As for `COc1cc2c(cc1OC)[C@@]13CCN4CC5=CCO[C@H]6CC(=O)N2[C@H]1[C@H]6[C@H]5C[C@H]43` [Brucine], the “scaled lipid accumulation score” value runs as follows: (library stock concentration: 5.1 mM) ≤ 0 (inactive); under setting [1], ≤ 0 (inactive).
Consider `O=c1c2ccccc2[se]n1-c1ccccc1` [Ebselen] [listing 1 of 3 here], for which the “scaled lipid accumulation score” value under setting [2] is ≤ 0 (inactive).
With `O=c1c2ccccc2[se]n1-c1ccccc1`, under setting [1], the “scaled lipid accumulation score” value was 1.07 (active).
As to `O=c1c2ccccc2[se]n1-c1ccccc1` [Ebselen] [listing 2 of 3 here], the “scaled lipid accumulation score” value (library stock concentration: 18.2 mM) was 0.952 (active).
Turning to `O=c1c2ccccc2[se]n1-c1ccccc1` [Ebselen] [listing 3 of 3 here], the “scaled lipid accumulation score” value was 0.867 (active).
`CNC1=Nc2ccc(Cl)cc2C(c2ccccc2)=[N+]([O-])C1`: the “scaled lipid accumulation score” value under setting [1] is 0.036 (inactive).
On to `CCCCC/C=C\C/C=C\C/C=C\C/C=C\CCCCOC(CO)CO` [2-Arachidonyl Glycerol ether], for which the “scaled lipid accumulation score” value under setting [2] is ≤ 0 (inactive).
With `COc1ccc2cc(C(C#N)OC(=O)OCC3OC3c3ccccc3)ccc2c1` (stereo unspecified) [Epoxy Fluor 7], the “scaled lipid accumulation score” value under setting [2] is 0.009 (inactive).
For `Cc1cc2c(C(C)C)c(O)c(O)c(C=O)c2c(O)c1-c1c(C)cc2c(C(C)C)c(O)c(O)c(C=O)c2c1O` [listing 1 of 2 here], the “scaled lipid accumulation score” value by setting is: under setting [3], ≤ 0 (inactive); under setting [1], 0.142 (inactive).
For `Cc1cc2c(C(C)C)c(O)c(O)c(C=O)c2c(O)c1-c1c(C)cc2c(C(C)C)c(O)c(O)c(C=O)c2c1O` [Gossypol], the “scaled lipid accumulation score” value was ≤ 0 (inactive). Under setting [3], the “scaled lipid accumulation score” value was 0.016 (inactive). Moreover, under setting [1], the “scaled lipid accumulation score” value is 0.824 (inactive) and 0.57 (inactive).
On to `Cc1cc2c(C(C)C)c(O)c(O)c(C=O)c2c(O)c1-c1c(C)cc2c(C(C)C)c(O)c(O)c(C=O)c2c1O` [listing 2 of 2 here], for which the “scaled lipid accumulation score” value under setting [1] is 0.999 (active).
The same measure, in the same setting: then `CC(N)Cc1ccc(O)cc1` (stereo unspecified) [Hydroxyamphetamine hydrobromide], with ≤ 0 (inactive).
On to `CC(C)=CCC[C@]1(C)C=Cc2c(O)c3c(c(CC=C(C)C)c2O1)O[C@]12C(=C[C@@H]4C[C@H]1C(C)(C)O[C@@]2(C/C=C(/C)C(=O)O)C4=O)C3=O` [Gambogic acid], for which, under setting [1], the “scaled lipid accumulation score” value was 0.672 (inactive).
For `CCCCCCC(C)(C)c1cc(OC)c2c(c1)OC(C)(C)[C@@H]1CC=C(C)C[C@@H]21`, the “scaled lipid accumulation score” value under setting [2] is ≤ 0 (inactive).
Consider `O=C1CSC(c2ccccc2Cl)c2cc(Cl)ccc2N1` (stereo unspecified), for which the “scaled lipid accumulation score” value was ≤ -0.006 (inactive) under setting [1] and 0.158 (inactive) (library stock concentration: 15.4 mM).
As for `CC[C@@]1([C@H]2O[C@H]([C@H]3O[C@@](O)(CO)[C@H](C)C[C@@H]3C)C[C@H]2C)CC[C@H]([C@@]2(C)CC[C@]3(C[C@H](O)[C@@H](C)[C@@H]([C@H](C)[C@H](OC)[C@@H](C)C(=O)O)O3)O2)O1` [Monensin sodium], the “scaled lipid accumulation score” value (library stock concentration: 7.2 mM) is 0.508 (inactive).
For the molecule `CC[C@@]1([C@@H]2O[C@@H]([C@H]3O[C@@](O)(CO)[C@H](C)C[C@@H]3C)C[C@@H]2C)CC[C@H]([C@]2(C)CC[C@]3(C[C@H](O)[C@@H](C)[C@@H]([C@@H](C)[C@@H](OC)[C@H](C)C(=O)O)O3)O2)O1` [Monensin sodium salt], the “scaled lipid accumulation score” value was 0.541 (inactive).
With `C=C1[C@H]2C[C@@]3([C@@H]1O)[C@@H](C[C@@H]2O)[C@]12[C@@H]4C[C@H]3[C@H]1N(CC)C[C@]4(C)CC[C@@H]2O` [Napelline], the “scaled lipid accumulation score” value is ≤ 0 (inactive).
Regarding `NCCC(O)C(=O)NC1CC(N)C(OC2OC(CN)C(O)[C@H](O)[C@@H]2N)[C@H](OC2O[C@H](CO)[C@@H](O)[C@@H]2O)[C@@H]1O` (stereo partly specified) [Butirosin disulfate salt], the “scaled lipid accumulation score” value is 0.015 (inactive).
With `COc1ccc(/C=C\c2cc(OC)cc(OC)c2)cc1` [cis-trismethoxy Resveratrol], the “scaled lipid accumulation score” value under setting [2] was 0.097 (inactive).
`N[C@]1(C(=O)O)CC[C@H](C(=O)O)C1`: the “scaled lipid accumulation score” value under setting [1] is 0.035 (inactive).
For the molecule `C[C@H]1O[C@@H](O[C@@H]2C[C@H](O)[C@]3(CO)[C@H]4[C@H](O)C[C@]5(C)[C@H](C6=CC(=O)OC6)CC[C@]5(O)[C@@H]4CC[C@]3(O)C2)[C@@H](O)[C@H](O)[C@H]1O.O.O.O.O.O.O.O.O` [Ouabain], the “scaled lipid accumulation score” value reads like this: under setting [3], 1.05 (active); under setting [1], 1.06 (active).
As to `C[C@@H]1O[C@@H](O[C@H]2C[C@@H](O)[C@]3(CO)[C@H]4[C@H](O)C[C@]5(C)[C@@H](C6=CC(=O)OC6)CC[C@]5(O)[C@@H]4CC[C@]3(O)C2)[C@H](O)[C@H](O)[C@H]1O.O.O.O.O.O.O.O.O` [Strophantine octahydrate], the “scaled lipid accumulation score” value was 1.02 (active).
As for `CCCCC/C=C\C/C=C\C/C=C\C/C=C\CCCC(=O)Nc1ccc2c(C)cc(=O)oc2c1` [AMC Arachidonoyl Amide], under setting [2], the “scaled lipid accumulation score” value is 0.06 (inactive).
Take `C/C=C1\C[C@@H](C)[C@](O)(CO)C(=O)OCC2=CCN3CC[C@@H](OC1=O)[C@@H]23` [Retrorsine]: the “scaled lipid accumulation score” value was ≤ 0 (inactive).
As for `COc1c(C[C@@H](C)OC(=O)Oc2ccc(O)cc2)c2c3c(C[C@@H](C)OC(=O)c4ccccc4)c(OC)c(=O)c4c(O)cc(OC)c(c5c(OC)cc(O)c(c1=O)c52)c43` [Calphostin C], the “scaled lipid accumulation score” value (library stock concentration: 600 uM) is 0.094 (inactive).
Take `C=C[C@]12CN(C)[C@@H]3[C@H]4CO[C@H](C[C@H]41)[C@]1(C(=O)Nc4ccccc41)[C@@H]32` [Gelsemine]: the “scaled lipid accumulation score” value is ≤ 0 (inactive).
Consider `C=CCc1ccccc1OCC(O)CNC1(C)CCC(C(C)(C)NC(=O)CBr)CC1` (stereo unspecified) [Bromoacetyl alprenolol menthane], for which the “scaled lipid accumulation score” value under setting [1] is ≤ 0 (inactive).
Regarding `CO[C@H]1CC[C@@H](O[C@H]2C[C@H]([C@]3(C)CC[C@]4(C[C@H](O)[C@@H](C)[C@@H]([C@@H](C)/C=C(\C)C(=O)[C@H](C)C[C@H](C)C(=O)O)O4)O3)O[C@]3(O[C@@H]([C@H]4O[C@@](O)(CO)[C@H](C)C[C@@H]4C)C[C@@H]3C)[C@@H]2C)O[C@@H]1C` [Nanchangmycin], the “scaled lipid accumulation score” value under setting [3] is 1.27 (active) and the “scaled lipid accumulation score” value under setting [1] is 0.663 (inactive).
Consider `CO[C@@H]1C[C@@H](C[C@H]2CC[C@H](C)[C@H]([C@@H](C)C(=O)O)O2)O[C@]2(O[C@](C)([C@H]3CC[C@@](C)([C@@H]4O[C@@H]([C@H]5O[C@@](O)(CO)[C@H](C)C[C@@H]5C)C[C@@H]4C)O3)C[C@H]2C)[C@@H]1C` [Nigericin], for which, where the note is “library stock concentration: 6.9 mM”, the “scaled lipid accumulation score” value was 0.535 (inactive).
`NC(Cc1cc(O)c(O)cc1O)C(=O)O` (racemic) [6-Hydroxy-DL-DOPA]: the “scaled lipid accumulation score” value under setting [1] is ≤ -0.07 (inactive).
As to `C[C@]12CC[C@H](O)C[C@H]1CC[C@@H]1[C@@H]2C[C@@H](O)[C@]2(C)[C@@H](C3=CC(=O)OC3)CC[C@]12O` [Digoxigenin], the “scaled lipid accumulation score” value was 0.991 (active).
The same measure, in the same setting: then `CC(=O)O[C@H]1C[C@H](O[C@H]2[C@@H](O)C[C@H](O[C@H]3[C@@H](O)C[C@H](O[C@H]4CC[C@@]5(C)[C@H](CC[C@@H]6[C@@H]5C[C@@H](O)[C@]5(C)[C@@H](C7=CC(=O)OC7)CC[C@]65O)C4)O[C@@H]3C)O[C@@H]2C)O[C@H](C)[C@H]1O[C@@H]1O[C@H](CO)[C@@H](O)[C@H](O)[C@H]1O` [Lanatoside C], with 1.08 (active); and `C[C@H]1CC[C@]2(NC1)O[C@H]1C[C@H]3[C@@H]4CC[C@H]5C[C@@H](O[C@@H]6O[C@H](CO)[C@H](O[C@@H]7O[C@H](CO)[C@@H](O)[C@H](O[C@@H]8OC[C@@H](O)[C@H](O)[C@H]8O)[C@H]7O[C@@H]7O[C@H](CO)[C@@H](O)[C@H](O)[C@H]7O)[C@H](O)[C@H]6O)CC[C@]5(C)[C@H]4CC[C@]3(C)[C@H]1[C@@H]2C` [Tomatine], with 0.319 (inactive); and `C[C@]12CC[C@H](O)C[C@H]1CC[C@@H]1[C@@H]2CC[C@]2(C)[C@@H](C3=CC(=O)OC3)CC[C@]12O` [Digitoxigenin], with 0.936 (active).
Turning to `C[C@]12CC[C@H](O)C[C@@H]1CC[C@@H]1[C@@H]2CC[C@]2(C)C(=O)CC[C@@H]12` [Epiandrosterone], the “scaled lipid accumulation score” value was 0.082 (inactive). Besides, the “scaled lipid accumulation score” value under setting [3] was ≤ 0 (inactive). Further, the “scaled lipid accumulation score” value under setting [1] is ≤ 0 (inactive).
For the molecule `C[C@]12CC[C@@H](O)C[C@H]1CC[C@@H]1[C@@H]2CC[C@]2(C)C(=O)CC[C@@H]12` [3-alpha-Hydroxy-5-beta-androstan-17-one], the “scaled lipid accumulation score” value is ≤ 0 (inactive).
As to `CO[C@H]1[C@H](O)[C@@H](O[C@H]2CC[C@]3(C=O)C4CC[C@]5(C)[C@@H](C6=CC(=O)OC6)CC[C@]5(O)C4CC[C@@H]3C2)O[C@@H](C)[C@@H]1O` (stereo partly specified) [Peruvoside], the “scaled lipid accumulation score” value under setting [1] is 0.873 (active).
In the case of `CC(=O)O[C@H]1C[C@H](O[C@H]2[C@@H](O)C[C@H](O[C@H]3[C@@H](O)C[C@H](O[C@H]4CC[C@@]5(C)[C@H](CC[C@@H]6[C@@H]5C[C@@H](O)[C@]5(C)[C@@H](C7=CC(=O)OC7)CC[C@]65O)C4)O[C@@H]3C)O[C@@H]2C)O[C@H](C)[C@H]1O[C@@H]1O[C@H](CO)[C@@H](O)[C@H](O)[C@H]1O` [Lanatoside c], the “scaled lipid accumulation score” value (library stock concentration: 2 mM) was 0.894 (active) and the “scaled lipid accumulation score” value under setting [1] was 0.892 (active).
In the case of `C[C@@H]1O[C@@H](O[C@H]2CC[C@]3(C=O)[C@H]4CC[C@]5(C)[C@@H](C6=CC(=O)OC6)CC[C@]5(O)[C@@H]4CC[C@]3(O)C2)[C@H](O)[C@H](O)[C@H]1O` [Convallatoxin], the “scaled lipid accumulation score” value under setting [1] is 0.656 (inactive).
`CC(=O)[C@H]1CC[C@H]2[C@@H]3CC[C@H]4C[C@H](O)CC[C@]4(C)[C@H]3CC[C@]12C` [5alpha-Pregnan-3alpha-ol-20-one]: the “scaled lipid accumulation score” value under setting [1] was ≤ 0 (inactive).
With `C[C@]12CC[C@@H](O)C[C@@H]1CC[C@@H]1[C@@H]2CC[C@]2(C)C(=O)CC[C@@H]12` [Androsterone], the “scaled lipid accumulation score” value is 0.083 (inactive).
